Source: PubChem
An excerpt weighted towards active compounds, which were near 17% of everything screened.
HepG2 viability: HepG2 cytotoxicity, counter-screen for TGF-b inhibitors | HepG2 CAGA-GFP viability, ATP luminescence, 18 h | Potency, µM (titrated, usually from 46.1 µM), hits mostly cytotoxic | 410,000 compounds, 0.76% hits | AID 588856
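CellTiter-Glo luminescence gave cytotoxicity after 18 hours at 37 degrees C. The cells were HepG2 CAGA-GFP in 1% FBS DMEM, stimulated with 500 pg/mL TGF-beta after compound addition. %Activity was normalised to no-cell wells (complete cell-killing) and DMSO (no toxicity), and curves were fitted and classified.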
HT1080 IDH1KD tx: HT-1080 IDH1 knockdown cell toxicity (counter line); HT-1080 IDH1 knockdown viability, ATP luminescence, 48 h; Potency, µM (series often up to 46.1 µM), actives largely listed as cytotoxic; 360,000 compounds, 2% hits
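CellTiter-Glo luminescence after 48 h compound exposure at 37 degrees C of IDH1-knockdown HT-1080 cells in 5% FBS RPMI. %Activity scaled between DMSO wells and cell-free media wells, with curves fitted and assigned curve classes.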
TGFb SMAD3 inh: TGF-b pathway inhibition | HepG2 CAGA-GFP TGF-b/SMAD3 reporter, GFP fluorescence, 18 h; TGF-beta stimulated, 500 pg/mL final | Potency, µM (titrated, usually from 46.1 µM), hits mostly inhibitors | 410,000 compounds, 1.2% hits; also: nearly all actives have a fitted effect of over 65% in size
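Smad-responsive CAGA-GFP expression was quantified in HEPG2 cells exposed to compounds and 500 pg/mL final TGF-beta for 18 h at 37 degrees C; unstimulated wells defined full inhibition.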
DT40 TDP1 CPT: DT40-hTDP1 cell growth loss with CPT | chicken DT40 Tdp1-/-;hTDP1 cells + 20 nM CPT, ATP luminescence, 48 h | Potency, µM (titrated, usually from 46.2 µM), hits mostly inhibitors | 420,000 compounds, 12% hits | AID 686979; also: nearly all actives have a fitted effect of over 55% in size
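Chicken DT40 Tdp1-/- cells stably complemented with human TDP1 were seeded at 400 cells/well in medium containing 20 nM camptothecin, exposed to pin-transferred compounds, and grown at 37 °C for at least 48 hr. Viability was read as ATP luminescence.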
TDP1 cell noCPT: qHTS for Inhibitors of human tyrosyl-DNA phosphodiesterase 1 (TDP1): qHTS in cells in absence of CPT; Potency, µM (series often up to 46.2 µM), usual class: inhibitors; DT40 Tdp1-/- hTDP1 cells, no CPT, ATP luminescence, 48 h; 420,000 compounds, 15% hits; AID 686978, 2013; also: nearly all actives have a fitted effect of over 55% in size
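A cellular qHTS used chicken DT40 cells lacking endogenous Tdp1 but carrying stably transfected human TDP1. Compounds were applied without camptothecin, and cell growth kinetics were judged by ATP-dependent luminescence after ≥48 hr.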
HT1080-NT tox: kills 2HG-producing HT-1080-NT fibrosarcoma cells; 360,000 compounds, 1.6% hits; AID 686970; HT-1080-NT fibrosarcoma viability, CellTiter-Glo ATP luminescence, 48 h; Potency, µM (titrated, usually from 46.1 µM), actives largely listed as cytotoxic;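 also: NT is the 2HG producing partner of a matched IDH1 knockdown line; nearly all actives have a fitted effect of over 55% in size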
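Compounds were tested in concentration-response format on HT-1080-NT cells for 48 hours at 37 degrees C. Cell viability came from CellTiter-Glo luminescence; curves were classified by r2, response magnitude and activity.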
Hits are given with their value. Calls follow the shape of the dose curve; as a rule, active = well fitted curve in the direction sought with a large enough effect; inconclusive = small, poorly fitted or top-dose-only effect, or another doubt; inactive = no such curve, though single readings can be large; an effect the other way counts as inactive or inconclusive.

Screening Cc1cccc(Nc2nc(N)c([N+](=O)[O-])c(NCc3ccccc3)n2)c1 returned HepG2 viability 22µM, HT1080 IDH1KD tx 16µM, TGFb SMAD3 inh inconclusive, DT40 TDP1 CPT inconclusive, TDP1 cell noCPT inconclusive and HT1080-NT tox inconclusive.
For O=C(CN(C(=O)CSc1nnc(COc2ccccc2)o1)c1ccc(F)cc1)NC1CCCC1 the results were HepG2 viability inactive, HT1080 IDH1KD tx inactive, TGFb SMAD3 inh inactive, DT40 TDP1 CPT inconclusive, TDP1 cell noCPT inconclusive and HT1080-NT tox inactive.
`Cc1ccccc1CSc1nc(C(C)(C)C)cc(=O)[nH]1` gave HepG2 viability inactive, HT1080 IDH1KD tx inactive, TGFb SMAD3 inh inactive, DT40 TDP1 CPT inactive, TDP1 cell noCPT inactive and HT1080-NT tox inactive.
O=C(O)CN1C(=O)SC(Nc2ccccc2C(=O)O)C1=O (stereo not drawn) was read as HepG2 viability inactive, HT1080 IDH1KD tx inactive, TGFb SMAD3 inh inconclusive, DT40 TDP1 CPT inactive, TDP1 cell noCPT inactive and HT1080-NT tox inactive.
`CC1CCCCC1NC(=O)CN1C(=O)c2ccccc2S1(=O)=O` (stereo not drawn) gave HepG2 viability inactive, HT1080 IDH1KD tx inactive, TGFb SMAD3 inh inactive, DT40 TDP1 CPT inactive, TDP1 cell noCPT inactive and HT1080-NT tox inactive.
Screening CSCC[C@@H](C(=O)NCCCCCCCCCCC(=O)N1CCN(C(=O)OC(C)(C)C)CC1)n1cc(CCO)nn1 returned HepG2 viability inactive, HT1080 IDH1KD tx inactive, TGFb SMAD3 inh inactive, DT40 TDP1 CPT 21µM, TDP1 cell noCPT 15µM and HT1080-NT tox inconclusive.
O=[N+]([O-])c1cccc(N/N=C/c2cc([N+](=O)[O-])ccc2O)c1 was read as HepG2 viability inactive, HT1080 IDH1KD tx 14.6µM, TGFb SMAD3 inh inactive, DT40 TDP1 CPT inactive, TDP1 cell noCPT inconclusive and HT1080-NT tox 23.1µM.
For CCc1ccc(CN2CCCC(CCC(=O)N3CCN(c4ccccn4)CC3)C2)o1 (stereo not drawn) the results were HepG2 viability inactive, HT1080 IDH1KD tx inactive, TGFb SMAD3 inh inconclusive, DT40 TDP1 CPT inconclusive, TDP1 cell noCPT 16.4µM and HT1080-NT tox inactive.
C=CCNC(=S)N1CCN(S(=O)(=O)c2ccc(C)cc2)CC1 was read as HepG2 viability inactive, HT1080 IDH1KD tx inactive, TGFb SMAD3 inh inactive, DT40 TDP1 CPT inactive, TDP1 cell noCPT inactive and HT1080-NT tox inactive.
For CCN1C(=O)N(c2ccc(Cl)cc2)C(C)=CC1(C)C the results were HepG2 viability inactive, HT1080 IDH1KD tx inactive, TGFb SMAD3 inh inactive, DT40 TDP1 CPT inactive, TDP1 cell noCPT inconclusive and HT1080-NT tox inactive.
For COc1ccc(C(=O)C2CCCN(C(=O)c3cc(C4CC4)[nH]n3)C2)c(C)c1 (stereo not drawn) the results were HepG2 viability inactive, HT1080 IDH1KD tx inactive, TGFb SMAD3 inh inactive, DT40 TDP1 CPT inconclusive, TDP1 cell noCPT inconclusive and HT1080-NT tox inactive.
Screening CCCCCCCCN(CCCCCCCC)c1ccc(/C=C/c2ccnc3ccccc23)cc1 returned HepG2 viability inactive, TGFb SMAD3 inh inactive, DT40 TDP1 CPT inactive and TDP1 cell noCPT inactive.
`COc1ccc(C2=NS(=O)(=O)N(C)C(C(=O)N3CCC(C)CC3)=C2)cc1` gave HepG2 viability inactive, HT1080 IDH1KD tx inactive, TGFb SMAD3 inh inactive, DT40 TDP1 CPT inconclusive, TDP1 cell noCPT inconclusive and HT1080-NT tox inactive.
O=C(CSc1nc2ncccc2[nH]1)c1cccc([N+](=O)[O-])c1 was read as HepG2 viability inactive, HT1080 IDH1KD tx inactive, TGFb SMAD3 inh inactive, DT40 TDP1 CPT inactive, TDP1 cell noCPT inactive and HT1080-NT tox inactive.
For COc1cccc(CNC(=O)c2c(O)nc3ccccn3c2=O)c1 the results were HepG2 viability inactive, TGFb SMAD3 inh inactive, DT40 TDP1 CPT inactive and TDP1 cell noCPT inconclusive.
Screening CCN(Cc1ccncc1)C(=O)c1ccc(Br)o1 returned HepG2 viability inactive, HT1080 IDH1KD tx inactive, TGFb SMAD3 inh inactive, DT40 TDP1 CPT inactive, TDP1 cell noCPT inactive and HT1080-NT tox inactive.
Screening COC(=O)c1sccc1NC(=O)c1cccc(OC)c1 returned HepG2 viability inactive, HT1080 IDH1KD tx inactive, TGFb SMAD3 inh inactive, DT40 TDP1 CPT inconclusive, TDP1 cell noCPT 21µM and HT1080-NT tox inactive.
COc1cc(CNn2nnnc2N)cc(Br)c1OCc1c(Cl)cccc1Cl was read as HepG2 viability inactive, HT1080 IDH1KD tx inconclusive, TGFb SMAD3 inh inactive, DT40 TDP1 CPT 18µM, TDP1 cell noCPT 21µM and HT1080-NT tox inactive.
`COc1ccc(NC(=O)CC2C(=O)N(c3cccc(OC)c3)C(=O)N2Cc2ccco2)cc1` (stereo not drawn) gave HepG2 viability inactive, HT1080 IDH1KD tx inactive, TGFb SMAD3 inh inactive, DT40 TDP1 CPT inactive, TDP1 cell noCPT inactive and HT1080-NT tox inactive.
CC(NC(=O)C(=O)Nc1c2c(nn1-c1ccccc1)CSC2)c1ccccc1 (stereo not drawn) was read as HepG2 viability inactive, TGFb SMAD3 inh inactive, DT40 TDP1 CPT 15µM and TDP1 cell noCPT 21µM.
Cc1ccc([C@H]2C[C@@H](O)[C@H](n3cc(C4CC4)nn3)CN2C(=O)c2cccs2)cc1 was read as HepG2 viability inactive, HT1080 IDH1KD tx inactive, TGFb SMAD3 inh inactive, DT40 TDP1 CPT inconclusive, TDP1 cell noCPT 21µM and HT1080-NT tox inactive.
Screening O=C(Cn1ncc2c3ccccc3n(Cc3ccc(F)cc3)c2c1=O)N1CCN(c2ncccn2)CC1 returned HepG2 viability inactive, HT1080 IDH1KD tx inactive, TGFb SMAD3 inh inactive, DT40 TDP1 CPT 18.4µM, TDP1 cell noCPT 16.4µM and HT1080-NT tox inactive.
O=C(CNc1cc(S(=O)(=O)N2CCOCC2)ccc1N1CCCC1)Nc1ccc(Cl)cc1 was read as HepG2 viability inactive, HT1080 IDH1KD tx inactive, TGFb SMAD3 inh inconclusive, DT40 TDP1 CPT 18µM, TDP1 cell noCPT 18µM and HT1080-NT tox inactive.
Cc1cc(/C=c2/sc3nc4ccccc4n3c2=O)c(C)n1-c1ccccn1 was read as HepG2 viability inactive, HT1080 IDH1KD tx inactive, TGFb SMAD3 inh inactive, DT40 TDP1 CPT inconclusive, TDP1 cell noCPT 18µM and HT1080-NT tox inactive.
COc1ccc(C)cc1Nc1nc2cc(Cl)c(Cl)cc2nc1-n1nc(C)cc1C was read as HepG2 viability inactive, TGFb SMAD3 inh inactive, DT40 TDP1 CPT inactive and TDP1 cell noCPT inactive.
Screening Cc1cc(C)c(NC(=O)C2CC(=O)N(C3CCCC3)C2)c(C)c1 (stereo not drawn) returned HepG2 viability inactive, HT1080 IDH1KD tx inactive, TGFb SMAD3 inh inactive, DT40 TDP1 CPT inactive, TDP1 cell noCPT inactive and HT1080-NT tox inactive.
